Source: PubChem
Rab9 prom act: activates the Rab9 promoter; Huh7 Rab9 promoter-luciferase reporter, luminescence, 24 h; Potency, µM (titrated, usually from 9.22 µM), without a hit: at the highest dose activation, negative = inhibition, usual class: activators; 320,000 compounds, 2.8% hits; AID 485297; further: % of control where 0% means no effect; nearly all actives have a fitted effect of over 60% in size
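Quantitative HTS format; Huh7 Rab9-luciferase reporter cells (1500/well) receive compound 2 h post-plating, incubate 24 h at 37 °C, then get luciferase reagent for 10 min before luminescence reading.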
FLuc counter: counter-screen for miR-21 project: firefly luciferase inhibitors or activators. P08659. purified FLuc, Km substrates, luminescence inhibition. Potency, µM (top dose mostly 57.5 µM), without a hit: top-dose activity change, negative = inhibition, usual class: inhibitors. 360,000 compounds, 6.9% hits. AID 588342;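 further: plate controls were vehicle for no effect and reference inhibitor for full effect; nearly all actives have a fitted effect of over 55% in size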
Target sequence (P08659 whole entry, looked up): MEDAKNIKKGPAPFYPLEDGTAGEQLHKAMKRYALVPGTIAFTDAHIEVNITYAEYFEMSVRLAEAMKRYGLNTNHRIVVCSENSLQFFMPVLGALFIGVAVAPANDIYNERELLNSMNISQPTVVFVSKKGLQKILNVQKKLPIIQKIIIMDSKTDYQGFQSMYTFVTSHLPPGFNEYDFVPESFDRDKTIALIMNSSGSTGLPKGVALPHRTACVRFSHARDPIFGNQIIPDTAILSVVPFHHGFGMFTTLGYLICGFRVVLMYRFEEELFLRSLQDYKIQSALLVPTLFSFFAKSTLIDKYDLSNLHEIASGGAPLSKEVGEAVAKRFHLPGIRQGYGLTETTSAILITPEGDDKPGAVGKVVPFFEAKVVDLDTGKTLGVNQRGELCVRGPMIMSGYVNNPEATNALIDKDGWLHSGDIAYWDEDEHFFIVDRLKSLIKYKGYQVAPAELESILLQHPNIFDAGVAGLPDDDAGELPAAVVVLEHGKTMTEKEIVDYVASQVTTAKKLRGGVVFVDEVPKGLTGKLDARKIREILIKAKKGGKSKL
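Purified P. pyralis luciferase, 10 nM final, with Km-level 10 uM D-luciferin and 10 uM ATP in 50 mM Tris acetate pH 7.5, 10 mM Mg acetate, 0.01% Tween-20, 0.05% BSA; 6-point qHTS titration about 60 µM downward; luminescence read.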
ELG1 genotox: genotoxicity induction in ELG1-luciferase HEK293T cells; Potency, µM (top dose mostly 46 µM), inactives show top-dose activity change, positive = activation, usual class: activators; HEK293T ELG1-luciferase reporter, luminescence, 16 h; 330,000 compounds, 1.3% hits; further: % of control where 0% means no effect; nearly all actives have a fitted effect of over 60% in size
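Reporter readout depends on ELG1 protein level, which increases with genetic stress. After 16 hr compound exposure at 37 °C, luciferase activity was quantified using ONE-Glo.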
SMN2 splice up: enhancers of SMN2 splice variant expression. AID 1458. Potency, µM (series often up to 46.1 µM), inactives show at the top dose activity change, positive = activation, hits mostly activators. HEK293 SMN2-luciferase splicing reporter, luminescence, 30-36 h. 210,000 compounds, 2.8% hits; further: % of control where 0% means no effect; nearly all actives have a fitted effect of over 55% in size
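HEK293 cells carry an SMN2 […]–luciferase reporter in which exon 7 inclusion puts luciferase in frame. Cells were plated 10-12 h before compound addition, then incubated 30-36 h at 37C. ONE-Glo luminescence was read; sodium butyrate at 4.5 mM final served as control.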
p53 reactivation: mutant p53 re-activation in reporter cells | H1299 p53-A138V BP100-luciferase reporter, luminescence, 24 h | Potency, µM (top dose mostly 92.2 µM), for the others: top-dose activity change, positive = activation, usual class: activators | 320,000 compounds, 0.063% hits | AID 504706; further: % of control where 0% means no effect; nearly all actives have a fitted effect of over 45% in size
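p53-null H1299 cells stably carrying temperature-sensitive p53-A138V and a BP100-luciferase reporter were pinned with compounds (4-point, 1:5 series) and held 24 hrs at 37 deg C. Luminescence was read 10 min after detection reagent.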
NPC1 prom act: NPC1 promoter activation. Huh7 NPC1 promoter luciferase reporter, 24 h. Potency, µM (titrated, usually from 9.22 µM), inactives show top-dose activation, actives largely listed as activators. 320,000 compounds, 2.4% hits; further: % of control where 0% means no effect; nearly all actives have a fitted effect of over 60% in size
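NPC1 promoter–luciferase Huh7 cells; 24 h compound; luminescence.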
An asterisk follows results filed as active; [ ] = dose if it differs, or a comment. Hits are enriched below; roughly 7.4% of the tested compounds scored in any of these assays. The call rests on the fitted dose curve; in most records, active means well fitted curve in the direction sought with a large enough effect; inconclusive means small, poorly fitted or top-dose-only effect, or another doubt; inactive means no such curve, though single readings can be large; an effect the other way counts as inactive or inconclusive. Potency means the concentration at half of the fitted maximal effect.

What do the screens show for `Cc1c2cnccc2c(C)c2c1c1ccccc1n2CCOC(=O)c1ccccc1`?
SMN2 splice up: -0.4%[9.22 µM]

How did COC(=O)Cc1ccc(NC(=S)N2CCCC(CO)C2)cc1 (centres undefined) do in these assays?
Rab9 prom act: inconclusive; FLuc counter: 0.849µM*; ELG1 genotox: inconclusive; p53 reactivation: -5.3%; NPC1 prom act: inconclusive

What do the screens show for `Cn1cc(C(=O)N/N=C/c2cccs2)c2ccccc21`?
Rab9 prom act: inconclusive; FLuc counter: 15.1µM*; ELG1 genotox: inconclusive; SMN2 splice up: 22.4µM*; p53 reactivation: -0.1%; NPC1 prom act: inconclusive

Results for COc1ccc(-c2cc(C(=O)NCc3ccco3)c3ccccc3n2)c(OC)c1 ?
Rab9 prom act: -0.3%; FLuc counter: inconclusive; ELG1 genotox: -13.5%; p53 reactivation: -6.3%; NPC1 prom act: -3.7%

What do the screens show for `O=C(COC(=O)c1ccc([N+](=O)[O-])o1)Nc1ccc(F)cc1`?
ELG1 genotox: -0.1%; p53 reactivation: 6.2%

How did CCc1ccc(NC(=O)c2ccc3c(O)c(S(=O)(=O)c4ccccc4)c(=O)[nH]c3c2)cc1 do in these assays?
FLuc counter: 4.26µM*

How did COc1ccc(CNC(=O)c2ccc3c(c2)N(Cc2ccccc2C)C(=O)c2ccccc2S3=O)cc1 (centres undefined) do in these assays?
FLuc counter: 1.4%

Results for CC(C)COc1ccc(/C=C2/Sc3ccccc3C2=O)cc1 ?
Rab9 prom act: 21.9%; FLuc counter: 1.35µM*; ELG1 genotox: inconclusive; SMN2 splice up: inconclusive; p53 reactivation: 12.0%; NPC1 prom act: inconclusive

How did CCc1ccc(N(CC)C(=O)Cn2nc(Cc3cccnc3)c3ccccc3c2=O)cc1 do in these assays?
FLuc counter: 1.4%; SMN2 splice up: 4.5%

What do the screens show for `O=C(CCNC(=O)N1CCn2c1nc1ccccc12)NCc1ccc(Cl)cc1`?
Rab9 prom act: -2.2%; FLuc counter: -1.6%; ELG1 genotox: -4.6%; p53 reactivation: -1.8%; NPC1 prom act: -2.6%

What do the screens show for `CCOC(=O)c1sc(Nc2ccccc2)nc1C`?
Rab9 prom act: 3.98µM*; FLuc counter: 15.1µM*; ELG1 genotox: 16.4µM*; SMN2 splice up: 3.2%; p53 reactivation: 7.5%; NPC1 prom act: 3.98µM*

How did CCOc1cc(/C=N/N=C(N)N)ccc1OCc1ccc(Cl)cc1 do in these assays?
Rab9 prom act: -5.5%; FLuc counter: inconclusive; ELG1 genotox: 1.3%; SMN2 splice up: -61.5%; p53 reactivation: -20.7%; NPC1 prom act: -5.0%

What do the screens show for `CCCCSCCCNC(=O)CN1C(=O)c2cccnc2Oc2ccc(Cl)cc21`?
FLuc counter: -16.8%

Results for O=C1C(Cl)=C(NC2CCc3ccccc32)C(=O)c2ncccc21 (centres undefined) ?
SMN2 splice up: -103.8%

How did CCc1ccc(NC(=S)NCc2ccccc2)cc1 do in these assays?
Rab9 prom act: inconclusive; FLuc counter: inconclusive; ELG1 genotox: 11.2%; SMN2 splice up: 11.2µM*; p53 reactivation: 7.1%; NPC1 prom act: 27.2%

What do the screens show for `CC(C)CN1CCC2(CC1)CCN(C(=O)c1cccn1C)CC2`?
SMN2 splice up: -1.8%

Results for N#Cc1cc2ccccc2nc1SCc1ccccn1 ?
Rab9 prom act: 2.2%; FLuc counter: 16.9µM*; ELG1 genotox: 7.31µM*; SMN2 splice up: 11.2µM*; p53 reactivation: 27.1%; NPC1 prom act: -1.0%

How did COCCN(C(=O)COC(=O)Cc1coc2cc3c(cc12)CCC3)c1c(N)n(Cc2ccccc2)c(=O)[nH]c1=O do in these assays?
Rab9 prom act: -4.1%; FLuc counter: 23.9µM*; ELG1 genotox: 0.5%; p53 reactivation: -3.6%; NPC1 prom act: -4.1%

Results for Cc1ccc(S(=O)(=O)N[C@@H](Cc2ccccc2)C(=O)N2CCC[C@@H]2C(=O)O)cc1 ?
Rab9 prom act: 1.0%; FLuc counter: 0.5%; ELG1 genotox: -0.1%; p53 reactivation: -0.4%; NPC1 prom act: -6.3%

Results for Cc1ccc(S(=O)(=O)Oc2ccc(/C=C3\N=C(c4cccc(C)c4)OC3=O)cc2)cc1 ?
Rab9 prom act: 6.9%; FLuc counter: 1.8%; ELG1 genotox: -4.1%; SMN2 splice up: -8.7%; p53 reactivation: -9.5%; NPC1 prom act: -0.3%

How did CC1CCCCN1C(=O)COC(=O)c1cc([N+](=O)[O-])ccc1N1CCOCC1 (centres undefined) do in these assays?
Rab9 prom act: 2.5%; FLuc counter: -1.6%; ELG1 genotox: 0.1%; p53 reactivation: -4.3%; NPC1 prom act: -3.2%

Results for CCOC(=O)C1CCN(c2ncnc3c(C)csc23)CC1 ?
Rab9 prom act: inconclusive; FLuc counter: 10.7µM*; ELG1 genotox: inconclusive; p53 reactivation: 7.5%; NPC1 prom act: 24.6%

What do the screens show for `Cc1cc(C)c(C#N)c(SCC(=O)Nc2cc(C)on2)n1`?
ELG1 genotox: 18.3µM*; p53 reactivation: inconclusive

What do the screens show for `COC(=O)c1ccc(COc2ccc3c(c2)CCC3)o1`?
Rab9 prom act: inconclusive; FLuc counter: 16.9µM*; ELG1 genotox: inconclusive; p53 reactivation: 0.2%; NPC1 prom act: inconclusive

How did COc1ccc(C(=O)COC(=O)c2ccco2)cc1 do in these assays?
Rab9 prom act: 2.6%; FLuc counter: 1.07µM*; ELG1 genotox: inconclusive; SMN2 splice up: 12.3%; p53 reactivation: 24.2%; NPC1 prom act: inconclusive

How did COc1ccc(-c2cn(Cc3ccc(C(N)=O)cc3)c(CCN)n2)cc1 do in these assays?
Rab9 prom act: 1.4%; FLuc counter: inconclusive; ELG1 genotox: 8.4%; p53 reactivation: inconclusive; NPC1 prom act: 7.1%

Results for CC(=O)N1CC=CC1(CC(C)C)C(=O)O (centres undefined) ?
SMN2 splice up: -2.3%

What do the screens show for `COc1ccc(C)cc1NC(=O)Nc1ccc2c(c1)CCC2`?
Rab9 prom act: -0.5%; FLuc counter: 9.53µM*; ELG1 genotox: 2.6%; p53 reactivation: 3.3%; NPC1 prom act: 2.1%

How did COc1ccc(OC)c(/C=C/C(=O)c2ccc3c(c2)OCCO3)c1 do in these assays?
Rab9 prom act: 22.8%; FLuc counter: 2.39µM*; ELG1 genotox: 6.6%; p53 reactivation: -7.1%; NPC1 prom act: 20.0%

Results for Cc1ccc(Sc2cc(C)nc(-c3ccccn3)n2)cc1 ?
Rab9 prom act: 4.6%; FLuc counter: 16.9µM*; ELG1 genotox: 5.9%; p53 reactivation: 13.4%; NPC1 prom act: 20.5%
